PK Bst: alters activity of Bacillus stearothermophilus pyruvate kinase | purified pyruvate kinase, luminescence ATP production; ribose 5-phosphate activator present at AC10 | Potency, µM | hit rate 1.2% among 51,000; in the data active = potency below about 11 µM; inconclusive = mostly about 12 µM to 25 µM;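 the screen sought inhibitors and activators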;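 also: scaled between full activation by ribose 5 phosphate and full inhibition by luteolin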
TSHR agonist: TSH receptor (human) agonism; P16473; HEK293-CNG-TSHR cells (CNG channel as cAMP sensor), membrane potential dye, cAMP; Potency, µM (titrated, usually from 57.1 µM), for inactives: at the top dose activation, usual class: activators; hit rate 0.48% among 73,000; active = well fitted activation curve with a large enough effect in the main read-out, with a control signal flat, not every such curve was filed as active; inconclusive = small, poorly fitted or top-dose-only effect, or a change in a side signal; inactive = no such curve, though single readings can be large or run the other way; % of control where 0% means no effect;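 also: the control signal comes from parental cells without the receptor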
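HEK 293 cells stably expressing TSHR and a cAMP-gated CNG channel; parental CNG-only cells as counterscreen. Cells preloaded 60 min with membrane potential dye plus 100 uM RO 20-1724, then compound 30 min; fluorescence read at 590 nm.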
HEK293 cAMP cs: counter-screen for TSHR agonists: cAMP increase in parental HEK293; parental HEK293 CNG cAMP sensor, membrane potential fluorescence; Potency, µM (highest dose often 57.1 µM), inactives show at the top dose activation, usual class: activators; hit rate 2.5% among 73,000; active = well fitted activation curve with a large enough effect; inconclusive = small, poorly fitted or top-dose-only effect; inactive = no such curve, though single readings can be large or run the other way; also: % of control where 0% means no effect; nearly all actives have a fitted effect of over 55% in size
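Counterscreen for endogenous-receptor signalling: CNG-channel HEK 293 cells report cAMP rise by membrane depolarization. After 60 min dye equilibration with 100 uM RO 20-1724, compounds incubated 30 min before bottom-read fluorescence at 590 nm.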
GBA activity: alters purified human glucocerebrosidase activity. purified enzyme, resorufin glucoside fluorescence (screen aimed at inhibitors), 20 min. Potency, µM. hit rate 1.1% among 48,000; in the data active = potency below about 15 µM; inconclusive = mostly about 16 µM to 33 µM;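 also: the screen sought inhibitors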
Target sequence (P04062 whole entry, looked up): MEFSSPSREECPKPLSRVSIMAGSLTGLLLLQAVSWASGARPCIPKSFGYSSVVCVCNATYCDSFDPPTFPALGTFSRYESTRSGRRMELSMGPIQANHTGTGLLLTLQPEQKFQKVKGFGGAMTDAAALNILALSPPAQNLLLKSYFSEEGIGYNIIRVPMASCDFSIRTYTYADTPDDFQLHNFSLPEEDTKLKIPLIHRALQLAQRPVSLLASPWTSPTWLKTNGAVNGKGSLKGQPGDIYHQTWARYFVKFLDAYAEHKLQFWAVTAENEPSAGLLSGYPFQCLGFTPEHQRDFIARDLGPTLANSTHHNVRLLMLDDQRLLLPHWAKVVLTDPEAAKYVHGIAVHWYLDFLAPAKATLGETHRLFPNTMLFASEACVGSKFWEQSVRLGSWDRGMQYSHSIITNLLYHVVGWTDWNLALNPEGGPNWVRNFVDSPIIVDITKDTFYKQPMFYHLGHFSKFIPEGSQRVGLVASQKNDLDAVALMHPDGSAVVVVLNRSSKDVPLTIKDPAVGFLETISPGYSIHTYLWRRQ
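Compounds titrated against 0.2 nM normal enzyme, 30 uM resorufin beta-D-glucopyranoside substrate, citrate/phosphate buffer with taurocholate and tween-20, pH 5.9. Reaction ran 20 min at room temperature; fluorescence (Ex 548/Em 600) gave AC50.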
* = called active by the depositor; i = inactive; ? = inconclusive; . = not tested or not shown; [ ] = dose if it differs, or a comment. Compounds with a hit are over-represented: about 4% of the library has one in this group of screens. Potency is read from the fitted curve at half-maximal effect.

SMILES	PK Bst	TSHR agonist	HEK293 cAMP cs	GBA activity
O=c1[nH]c2ccccc2c2ccccc12	.	8%	-9%	.
CCOc1cc(/C=N/NC(=O)c2cc(-c3cccc(OC)c3)n[nH]2)ccc1O	.	-9%	-10%	.
COc1cccc(Nc2ncc3nc(-c4cccs4)c(=O)n(Cc4cccs4)c3n2)c1	.	2%	12%	.
Cc1cccc(NS(=O)(=O)c2ccc(C)c(C(=O)OCC(=O)Nc3cc(C)on3)c2)c1	>57	9%	4%	11*
c1cncc(C2Nc3ccccc3-c3nc4ccccc4n32)c1 (stereo unspecified)	.	28%	4%	>77
CCc1c(C)nc(Nc2nc(C)c3cc(OC)ccc3n2)[nH]c1=O	i	5%	15%	>77
COc1ccccc1-c1cc(C(=O)NCc2ccco2)no1	>57	1%[11.4 µM]	4%	13*
CCc1nnc(NC(=O)c2ccc(S(=O)(=O)N3CCCCCC3)cc2)s1	>57	-1%	-1%	1.4*
COc1ccc(NC(=O)Cn2nnc(-c3ccccc3NC(=O)c3ccco3)n2)cc1	>57	25%	-6%	7.2*
Cc1nc2ccccc2c(=O)n1NS(C)(=O)=O	>57	-1%	6%	>77
c1cncc(-c2nc(N3CCCCCC3)c3ccccc3n2)c1	>57	?	25µM*	>77
CCOC(=O)N1CC=C2C(C#N)=C(N)C(C#N)(C#N)[C@H](c3ccc(OCC)c(OCC)c3)[C@H]2C1	>57	12%	18%	>77
COc1ccccc1-c1cc(C(=O)N2CCc3ccccc3C2)no1	.	23%	23%	.
COC(=O)c1cc(COc2ccc3ccc(=O)oc3c2)c(C)o1	>57	25%	11%	>77
Nc1ccc(C23CC4CC(CC(O)(C4)C2)C3)cc1	9.1*	-13%	10%	>77
CC(C)OC(=O)c1cn(-c2ccccc2)nc1-c1ccco1	>57	25µM*	18%	>77
CC1(C)OC(=O)C(=CNc2ccccc2)C(=O)O1	>57	2%	6%	>77
COC(=O)[C@@]1(Cc2ccc(F)cc2)[C@H]2c3cc(C(=O)N4CCCC4)n(CCN4CNCC4=O)c3C[C@H]2CN1C(=O)c1ccccc1	.	1%	20%	.
CCOC(=O)OCC1OC(c2ccccc2)C=CC1Oc1ccc2oc(=O)cc(C)c2c1 (stereo unspecified)	.	-4%[11.4 µM]	7%[11.4 µM]	.
COc1ccc(C(=O)[C@H](Br)[C@H](Br)C(=O)O)cc1	.	10%[11.4 µM]	3%[11.4 µM]	.
CNc1oc(-c2ccc(OCc3ccccc3)cc2)nc1C#N	i	1%	2%	>77
COC(=O)c1sccc1NC(=O)c1csc(C)c1	.	.	23%	13*
O=C1c2oc3ccccc3c(=O)c2C(c2cccc(Br)c2)N1Cc1ccco1 (stereo unspecified)	>57	?	13µM*	>77
COC(=O)[C@H](C)[C@@H]1C[C@@]1(C)[C@@H](NC(=O)OCc1ccccc1)c1ccccc1	.	?	16µM*	.
O[C@@H](COc1cccc2ccccc12)CN1CCOCC1	.	1%[11.4 µM]	7%[11.4 µM]	.
SMILES	PK Bst	TSHR agonist	HEK293 cAMP cs	GBA activity
Cc1ccc(S(=O)(=O)Nc2ccc(C(=O)Nc3cc(C)on3)cc2)cc1	>57	11%	4%	0.16*
N#CCCn1c(=O)c(CCc2ccccc2)nc2cnc(Oc3cccc(Cl)c3)nc21	.	?	5µM*	.
CN1CCN(S(=O)(=O)c2ccc(N)cc2)CC1	.	-4%	19%	.
CC(C)C1=C[C@@]23CC[C@@H]4[C@](C)(CCC[C@@]4(C)C(=O)O)[C@@H]2C[C@@H]1[C@@H](C(=O)O)[C@@H]3C(=O)O	.	3%[11.4 µM]	-5%[11.4 µM]	.
Cn1cccc1C(=O)OCc1csc(-c2ccccc2)n1	9.3*	6%	13%	>77
COc1ccc(OC)c(CN2CCN(C(=O)c3cccc4ccccc34)CC2)c1	7.4*	10%	20%	?
CCCOc1ccc(-c2nnc(-c3ccncc3)o2)cc1	1.6*	7%	15%	>77
NCCC[C@@H](CC(=O)N[C@@H]1CCCC[C@H]1C(=O)N[C@H](CC(=O)N[C@@H](CCC(=O)O)CC(=O)O)Cc1ccccc1)NC(=O)C[C@H](CO)NC(=O)[C@@H]1CCCC[C@H]1N	.	8%	3%	.
COc1ccc2[nH]cc(CCNc3cc(-c4ccccc4C)ncn3)c2c1	.	8%	12%	.
Cc1cccc(Cc2c(C)nc3c(C(=O)NCc4ccco4)cnn3c2C)c1	>57	?	?	i
O=C(Cn1nnc(-c2ccc(CN3CCOCC3)cc2)n1)N1CCCc2ccccc21	5.6*	26%	25%	>77
COc1ccc(NC(=O)CN2c3cccc4cccc(c34)S2(=O)=O)cc1	1.4*	0%	-6%	>77
CN(C)S(=O)(=O)c1ccc(S(=O)(=O)N(Cc2ccco2)Cc2ccccc2Cl)cc1	>57	?	13µM*	>77
CCOC(=O)c1oc2ccccc2c1CSc1nnnn1-c1ccc(OC)cc1	>57	?	16µM*	>77
Nc1ncnc2c1ncn2[C@@H]1O[C@@H](C(=O)NC2CC2)[C@H](O)[C@@H]1O	.	?	0.25µM*	.
CN1C(=O)NC(c2ccc(O)cc2)C(C(=O)c2cccs2)C1(O)C(F)(F)F (stereo unspecified)	>57	1%	-6%	15*
N#C[C@H](C(=O)O)C(c1c(Cl)cccc1Cl)[C@H](C#N)C(=O)O	.	2%[11.4 µM]	5%[11.4 µM]	.
COc1ccc(S(=O)(=O)n2nc(-c3cc(OC)c(OC)c(OC)c3)cc2N)cc1OC	.	16%	10%	.
COc1ccc(-c2nnc3sc(COc4ccc(C)cc4)nn23)cc1	>11	?	20µM*	>77
CC1(C)Oc2cc3c(cc2O1)OC(C)(C)O3	.	?	3.2µM*	.
CC(=O)OCCN(Cc1ccccc1)Cc1ccc2c(c1)OCO2	>57	25µM*	29%	?
O=C(Nc1ccc2nc(-c3ccc(Br)o3)[nH]c2c1)c1ccco1	10*	2%	19%	.
CCOC(=O)CNC(=O)CSc1nc2cccnc2n1C1CCCCC1	>57	-3%	11%	>77
Cc1nc(N2CCOCC2)c2nc(-c3ccccc3)n(CCN(C)C)c2n1	.	5%	20%	.
CN1CCN(C(=O)c2cc(-c3ccc(O)cc3)on2)CC1	.	9%	-2%	.
SMILES	PK Bst	TSHR agonist	HEK293 cAMP cs	GBA activity
O=C(O)/C(=C\c1ccncc1)c1cccc2ccccc12	.	-3%[11.4 µM]	1%[11.4 µM]	.
O=C(OCc1c(Cl)nc2sccn12)c1cc2c(s1)CCCC2	>57	?	13µM*	>77
CN(C)CCNS(=O)(=O)c1ccc(Cl)cc1	>57	?	?	>77
COc1ccc(/C=C\C(=O)Nc2ccccc2C(=O)O)cc1OC	.	11%	1%	.
O=S(=O)(O)c1cc(O)c2c(N=Cc3ccccc3O)cc(S(=O)(=O)O)cc2c1	.	-1%[11.4 µM]	-6%[11.4 µM]	.
COc1ccccc1NC(=O)CN1CCN(CC(=O)Nc2ccc(OCc3ccccc3)cc2)CC1	>57	18%	-2%[2.29 µM]	10*
Cc1noc(C)c1CN1C(=O)NC(Cc2ccccc2)(Cc2ccccc2)C1=O	>57	25µM*	0%	>77
C[C@]1(C(=O)NCc2cc(F)cc(C(F)(F)F)c2)C=C[C@@H](Cc2ccccc2)N1C(=O)c1ccccc1	.	?	16µM*	.
CC(C)CCNC(=O)C(c1ccco1)N(CC1CCCO1)C(=O)Cn1nnc2ccccc21 (stereo unspecified)	>57	?	?	>77
CC(C)CC(c1nnnn1C(C)C)N1CCN(c2cccc(Cl)c2)CC1 (stereo unspecified)	>57	?	1µM*	>77
CCOC(=O)c1ccccc1NC(=O)c1cccs1	.	?	25µM*	.
CCCCCc1c(C)nc(Nc2nc(C)c3cc(OC)ccc3n2)[nH]c1=O	>57	?	10µM*	>77

Assay outcomes from PubChem BioAssay.
